HT1080 IDH1KD tx: kills HT-1080 cells with IDH1 knockdown; HT-1080 IDH1 knockdown viability, ATP luminescence, 48 h; 360,000 compounds, 2% hits; AID 686971; Potency, µM (top dose mostly 46.1 µM), for inactives: at the top dose activity, negative = toxicity, usual class: cytotoxic;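 also: potency is read from the fitted curve at half-maximal effect; 0% = DMSO wells and -100% = cell-free medium wells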
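Assay cells: HT-1080 with IDH1 knockdown, 750 per well, RPMI/5% FBS. Exposure: 48 h at 37 °C following 2 h pre-incubation. Read: CellTiter-Glo luminescence; fitted concentration-response, curve class assigned.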
TDP1 cell noCPT: qHTS for Inhibitors of human tyrosyl-DNA phosphodiesterase 1 (TDP1): qHTS in cells in absence of CPT; AID 686978, 2013; 420,000 compounds, 15% hits; Potency, µM (titrated, usually from 46.2 µM), without a hit: top-dose activity change, negative = growth inhibition, actives largely listed as inhibitors; DT40 Tdp1-/- hTDP1 cells, no CPT, ATP luminescence, 48 h; also: potency is read from the fitted curve at half-maximal effect; nearly all actives have a fitted effect of over 55% in size
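No-CPT arm: Tdp1-/-;hTDP1 DT40 cells (400/well) plus compounds, incubated ≥48 hr at 37 °C. Readout CellTiter-Glo luminescence.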
HT1080-NT tox: kills 2HG-producing HT-1080-NT fibrosarcoma cells; 360,000 compounds, 1.6% hits; HT-1080-NT fibrosarcoma viability, CellTiter-Glo ATP luminescence, 48 h; Potency, µM (titrated, usually from 46.1 µM), inactives show at the top dose activity, negative = less viability, usual class: cytotoxic;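 also: NT is the 2HG producing partner of a matched IDH1 knockdown line; potency is read from the fitted curve at half-maximal effect; 0% = DMSO-treated cells and -100% = media-only wells without cells; nearly all actives have a fitted effect of over 55% in size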
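HT-1080-NT fibrosarcoma cells (2HG-overproducing), 750 cells/well in RPMI with 5% FBS, dosed after 2 h and incubated 48 h at 37C. CellTiter-Glo luminescence normalized to DMSO and no-cell wells; concentration-response curves fitted and classed.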
IL1B secr inh: blocks inflammasome-driven IL-1 beta release. THP-1 LPS/ATP IL-1B secretion, AlphaLISA, 16 h; hits give low values. activity change, % at 57.5 µM. 360,000 compounds, 4.7% hits. AID 743279; in the data active = activity change below about -50%; inconclusive = mostly about -30% to -49%
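Secreted IL-1B measured by AlphaLISA bead assay after 16 h compound exposure of THP-1 cells; compounds (final up to 57.5 uM) added 1 h before LPS (250 ng/mL) and ATP (1.25 mM) stimulation; lower signal means less secretion.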
DT40 TDP1 CPT: DT40-hTDP1 cell growth loss with CPT. chicken DT40 Tdp1-/-;hTDP1 cells + 20 nM CPT, ATP luminescence, 48 h. Potency, µM (doses to about 46.2 µM), inactives show at the highest dose activity change, negative = growth inhibition, usual class: inhibitors. 420,000 compounds, 12% hits. AID 686979; also: potency is read from the fitted curve at half-maximal effect; nearly all actives have a fitted effect of over 55% in size
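Cell growth measured by CellTiter-Glo luminescence after a minimum 48 h, 37 C compound exposure with 20 nM CPT in Tdp1-knockout DT40 cells stably expressing hTDP1, seeded 400/well; qHTS titration format.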
An asterisk follows results filed as active; ? = inconclusive; nt = no result given; ! = not active in a repeat; [ ] = dose if it differs, or a comment. The list is not random: actives were taken first. Their share in the collection is about 19%. Unless noted, calls follow the shape of the dose curve; as a rule, active = well fitted curve in the direction sought with a large enough effect; inconclusive = small, poorly fitted or top-dose-only effect, or another doubt; inactive = no such curve, though single readings can be large; an effect the other way counts as inactive or inconclusive. Unless noted, % is scaled to controls: 0 for no effect and ±100 for the full control effect.

SMILES	HT1080 IDH1KD tx	TDP1 cell noCPT	HT1080-NT tox	IL1B secr inh	DT40 TDP1 CPT
COCCN1C(=O)CCC1(C)c1nnnn1-c1c(C)cccc1C (stereo unspecified)	-0.9%	-16.6%	1.3%	19.4	-5.7%
Cc1cc(C(=O)NCC(=O)Nc2c(C)cccc2C)c(C)o1	-4.3%	14.2%	0.8%	0.2	-21.6%
COc1ccc(N2C(=O)[C@@H]3C[C@H]2CN3Cc2cccn2-c2ccccn2)cc1Cl	nt	-26.6%	nt	nt	1.0%[9.04 µM]
N#Cc1ccc(CN2CCN(C(=O)c3ccc(S(=O)(=O)NCc4ccco4)cc3)CC2)cc1	-19.4%	2.59µM*	0.4%	22.3	10.3µM*
O=C(c1ccc(N2CCN(C(=O)c3ccccc3)CC2)cc1)c1cccc(F)c1	-4.6%	16.4µM*	-26.9%	-76.9*	?
O=C(COC(=O)CC1CCCC1)Nc1cccc(F)c1	3.7%	9.6%	8.1%[9.24 µM]	2.0	-1.5%
COc1cccc(CNC(=O)Cn2ccc3cc(S(=O)(=O)N4CCCCCC4)ccc32)c1OC	-9.5%	?	-21.3%	-14.6	?
Cc1ccc(C2CCN(C(=S)NC3CCCCC3)C2)cc1 (stereo unspecified)	?	18.4µM*	?	29.8	?
C[C@@H]1CN([C@@H](C)CO)C(=O)c2cc(NC(=O)C3CC3)ccc2O[C@@H]1CN(C)Cc1ccc(Cl)c(Cl)c1	?	23.1µM*	-26.6%	?	20.6µM*
Cc1cccc(C#Cc2ccccc2)n1	-4.0%	29.9µM*!	-0.3%	-18.4	?
Cc1cccc(C(O)c2ncc(-c3ccc(C(F)(F)F)cc3)[nH]2)c1C (stereo unspecified)	-11.7%	?	4.3%	20.9	?
O=C(CCN1C(=O)C2CCCCC2C1=O)Nc1nc(-c2ccccc2)cs1 (stereo unspecified)	-3.1%	?	0.0%	11.2	?
O=C(NCC(c1cccs1)N1CCOCC1)c1cccc(S(=O)(=O)Nc2ccc(F)cc2)c1 (stereo unspecified)	3.2%	?	0.6%	38.2	?
C[C@H](O)CO[C@H]1[C@H]2O[C@H]3[C@H](O)[C@@H](O)[C@@H](O[C@H]4[C@H](O)[C@@H](O)[C@@H](O[C@H]5[C@H](O)[C@@H](O)[C@@H](O[C@H]6[C@H](O)[C@@H](OC[C@H](C)O)[C@@H](O[C@H]7[C@H](O)[C@@H](OC[C@H](C)O)[C@@H](O[C@H]8[C@H](O)[C@@H](O)[C@@H](O[C@@H]([C@@H]1O)[C@@H](CO)O2)O[C@@H]8CO)O[C@@H]7CO)O[C@@H]6CO)O[C@@H]5CO)O[C@@H]4CO)O[C@@H]3CO	nt	-4.8%	nt	nt	-6.9%
COc1ccc(-c2c3c(=O)n(C)c(=O)n(C)c3c3n2-c2ccccc2NC3c2ccc(O)cc2O)cc1 (stereo unspecified)	nt	16.4µM*	nt	nt	16.4µM*
C=CCn1c(C)cc(C(=O)CSc2nc3ccccc3o2)c1C	-5.6%	?	-3.2%	-80.5*	16.4µM*
Cc1ccc(-c2cnc3c(c2)C(=O)N([C@H](C)CO)C[C@H](C)[C@@H](CN(C)Cc2ccccc2F)O3)cc1	12.7%	?	-15.7%	-25.1	?
O=C(CCCCn1c(=O)c2ccccc2n(Cc2ccc(F)cc2Cl)c1=O)NCc1ccco1	?	14.6µM*	?	-16.9	18.4µM*
O=C(NCCc1cccs1)C1CC(c2c(Cl)cccc2Cl)=NO1 (stereo unspecified)	-3.6%	7.31µM*	16.4%	0.4	4.11µM*
COc1ccc(C(=O)NC2CCCc3c2cnn3-c2cc(F)cc(F)c2)c(OC)n1 (stereo unspecified)	9.8%	-16.6%	8.9%	13.7	-26.4%
Cc1ccccc1NC(=O)CSc1nc(-c2cccs2)nc2cc(=O)[nH]n12	nt	0.9%	nt	nt	1.3%
COc1ccc(N(C(=O)/C=C/C(=O)Nc2cc(C)on2)C(C(=O)NC2CCCC2)c2ccccc2C)cc1 (stereo unspecified)	?	20.6µM*	?	-86.5*	?
Cc1cccc2cc3c(N)c(C(=O)N4CCc5ccccc54)sc3nc12	?	2.91µM*	-29.0%	0.0	3.66µM*
COc1ccccc1-c1nc(-c2ccccc2)[nH]c(=O)c1C#N	0.7%	-2.4%	6.4%	9.8	-8.5%
Cn1c(=O)c2sccc2n(Cc2ccccc2)c1=O	0.9%	-12.7%	-9.3%	27.2	-14.1%
O=C(NCc1cccnc1)c1ccc(Cl)c(Cl)c1	1.6%	14.3%	-2.9%	17.3	23.1%

Source: PubChem
